Measurements: PubChem BioAssay (NCATS)
Several values for one entry are separate records, joined by “and”; a condition that tells them apart may be missing. Equal values may be shown once. Records with an inconclusive call do not appear. Activity calls are given as the source filed them. Calls follow the shape of the dose curve; as a rule, active = well fitted curve in the direction sought with a large enough effect; inconclusive = small, poorly fitted or top-dose-only effect, or another doubt; inactive = no such curve, though single readings can be large or run the other way.

experiment: qHTS Assay for Identifying Gametocytocidal Compounds (AID 743244);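 also: actives lower the fluorescent signal which means gametocytes are killed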; conditions: P. falciparum 3D7 stage III-V gametocytes, alamarBlue, 72 h; max response: hits give low values
Method in brief: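 A resazurin-based viability read-out was applied to mature P. falciparum gametocytes: 72 h compound treatment, then 24 h dye incubation, with falling fluorescence signalling gametocytocidal effect.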
% is scaled to controls: 0 for no effect and ±100 for the full control effect.

Q: Which max response does the source give for `C[C@@H]1CC[C@@]2(OC1)O[C@H]1C[C@H]3[C@@H]4CC[C@H]5C[C@@H](O)CC[C@]5(C)[C@H]4CC(=O)[C@]3(C)[C@H]1[C@@H]2C` here?
A: Its max response is -9.03% (inactive).

Q: With `CC/C=C(\C(=O)N[C@@H]1C(=O)N2C(C(=O)OCOC(=O)C(C)(C)C)=C(COC(N)=O)CS[C@H]12)c1csc(N)n1` as the compound, how does the max response read?
A: The max response was 11.6% (inactive) and -14.5% (inactive).

Q: With `Nc1ccc(S(=O)(=O)Nc2ccc(Cl)nn2)cc1` as the compound, how does the max response read?
A: Its max response is 13.8% (inactive) and 15.1% (inactive).

Q: Which max response does the source give for `NC1[C@H]2CN(c3nc4c(cc3F)c(=O)c(C(=O)O)cn4-c3ccc(F)cc3F)C[C@@H]12` (some centres undefined) here?
A: Its max response is -0.422% (inactive).

Q: Which max response does the source give for `O=c1[nH]cnc2c1ncn2[C@@H]1O[C@H](CO)[C@@H](O)[C@H]1O` here?
A: The max response was 5.28% (inactive).

Q: With `C[C@H]1O[C@H](O[C@H]2[C@H](O)[C@@H](O)[C@@H](O[C@H]3[C@H](O)[C@@H](O)[C@H](O)O[C@@H]3CO)O[C@@H]2CO)[C@H](O)[C@@H](O)[C@@H]1N[C@H]1C=C(CO)[C@@H](O)[C@H](O)[C@H]1O` as the compound, how does the max response read?
A: The max response was 2.05% (inactive).

Q: For `CC(=O)Nc1ccc(/C=N/NC(N)=S)cc1`, which max response is on record?
A: Its max response is -6.31% (inactive) and 5.4% (inactive).

Q: With `CCOC(=O)[C@H](CCc1ccccc1)N[C@@H](C)C(=O)N1C(=O)N(C)C[C@H]1C(=O)O` as the compound, how does the max response read?
A: The max response was 6.96% (inactive).

Q: For `OCC(CO)N[C@H]1C[C@](O)(CO)[C@@H](O)[C@H](O)[C@H]1O`, which max response is on record?
A: Its max response is 7.19% (inactive).

Q: Which max response does the source give for `O=C(O)c1ccccc1-c1ccc(C(F)(F)F)cc1` here?
A: Its max response is -6.58% (inactive).

Q: For `Oc1cn2c(n1)Nc1ccc(Cl)c(Cl)c1C2`, which max response is on record?
A: Its max response is 2.25% (inactive) and 14.5% (inactive).

Q: Which max response does the source give for `NC(=O)NC(=O)Cc1ccccc1` here?
A: The max response was 3.39% (inactive).

Q: With `C=CCn1c(=O)n([C@@H]2O[C@H](CO)[C@@H](O)[C@H]2O)c2nc(N)[nH]c(=O)c21` as the compound, how does the max response read?
A: The max response was 7.63% (inactive).

Q: With `C[C@H](NC(CCc1ccccc1)C(=O)O)C(=O)N1CCC[C@H]1C(=O)O` (some centres undefined) as the compound, how does the max response read?
A: The max response was 7.34% (inactive).

Q: Which max response does the source give for `COc1cc2[nH]c(=O)[nH]c(=O)c2cc1OC` here?
A: Its max response is 5.15% (inactive).

Q: With `CS(=O)(=O)c1ccc([C@@H](O)[C@@H](CF)NC(=O)C(Cl)Cl)cc1` as the compound, how does the max response read?
A: Its max response is 23.9% (inactive).

Q: With `Cc1ncc(COP(=O)(O)O)c(C=O)c1O` as the compound, how does the max response read?
A: The max response was 5.05% (inactive).

Q: For `CC1(C)Oc2ccc(C#N)cc2[C@@H](N2CCCC2=O)[C@@H]1O`, which max response is on record?
A: The max response was -8.5% (inactive) and 8.76% (inactive).

Q: For `CN1CCOC(c2ccccc2)c2ccccc2C1` (centres undefined), which max response is on record?
A: Its max response is -7.73% (inactive).

Q: For `Cc1cc(C(C#N)c2ccc(Cl)cc2)c(Cl)cc1NC(=O)c1cc(I)cc(I)c1O` (centres undefined), which max response is on record?
A: Its max response is 0.496% (inactive).

Q: For `NC(CSCC(=O)O)C(=O)O` (centres undefined), which max response is on record?
A: The max response was -8.42% (inactive).

Q: For `O=C(O)CC(O)C(=O)O` (centres undefined), which max response is on record?
A: The max response was -0.517% (inactive).

Q: Which max response does the source give for `O=S(=O)(O)c1cc(I)c(O)c2ncccc12` here?
A: The max response was 5.64% (inactive).

Q: With `CC(=O)Oc1ccc(C2(c3ccc(OC(C)=O)cc3)C(=O)Nc3ccccc32)cc1` as the compound, how does the max response read?
A: Its max response is -4.55% (inactive) and 20.8% (inactive).

Q: Which max response does the source give for `O=C1O[C@H](CO)[C@@H](O)[C@H](O)[C@H]1O` here?
A: Its max response is -3.17% (inactive).

Q: With `CCN(CC)CCSC(=O)C(c1ccccc1)c1ccccc1` as the compound, how does the max response read?
A: Its max response is -11.9% (inactive).

Q: Which max response does the source give for `C[C@@H](O)[C@H](N)C(=O)O` here?
A: Its max response is 6.39% (inactive).

Q: With `NC(=O)NNc1ccccc1` as the compound, how does the max response read?
A: The max response was 5.12% (inactive) and -3.42% (inactive).

Q: With `CN1[C@@H]2CC[C@H]1CC(OC(=O)C(O)c1ccccc1)C2` (some centres undefined) as the compound, how does the max response read?
A: Its max response is -8.53% (inactive) and 3.5% (inactive) and -4.14% (inactive).

Q: With `Nc1ccc(S(=O)(=O)Nc2ccccc2)cc1` as the compound, how does the max response read?
A: Its max response is -2.25% (inactive).

Q: With `O=C1OC(OC(=O)c2cccnc2Nc2cccc(C(F)(F)F)c2)c2ccccc21` (centres undefined) as the compound, how does the max response read?
A: Its max response is 9.12% (inactive).

Q: With `O=C(Oc1ccccc1C(=O)O)c1ccccc1O` as the compound, how does the max response read?
A: Its max response is -1.86% (inactive).

Q: For `CCCCN(CCCC)CCCOC(=O)c1ccc(N)cc1`, which max response is on record?
A: Its max response is 0.616% (inactive).

Q: Which max response does the source give for `NS(=O)(=O)c1cc2c(cc1Cl)NC(CSCc1ccccc1)=NS2(=O)=O` here?
A: The max response was -8.8% (inactive).

Q: Which max response does the source give for `Oc1ccc(C(O)CNCCCCCCNCC(O)c2ccc(O)c(O)c2)cc1O` (centres undefined) here?
A: The max response was -5.82% (inactive).

Q: With `Cc1cc(O)cc2c1O[C@](C)(CCC[C@H](C)CCC[C@H](C)CCCC(C)C)CC2` as the compound, how does the max response read?
A: Its max response is -2.34% (inactive) and 0.0933% (inactive).

Q: For `N[C@H](C(=O)O)c1ccc(O)cc1`, which max response is on record?
A: The max response was -1.91% (inactive).

Q: Which max response does the source give for `C[C@@H]1CN(c2c(F)c(F)c3c(=O)c(C(=O)O)cn(C4CC4)c3c2F)C[C@H](C)N1` here?
A: Its max response is 12.6% (inactive).

Q: Which max response does the source give for `Cc1ccc2nc(N)[nH]c(=O)c2c1Sc1ccncc1` here?
A: Its max response is -4.42% (inactive).
